This note sets out measurements from the supplement of paper PMC13380429.

Each structure is given as a SMILES string. Values without a mark were called inactive.

The assay relates to Vero E6 infected with SARS-CoV-2. As to the kind of experiment: SARS-CoV-2 infection rate relative to infected DMSO; higher = more infection, active = 60 or less. To be noted: 24 h.
Regarding `CC[C@H]1OC(=O)C[C@@H](O)[C@H](C)[C@@H](O[C@@H]2O[C@H](C)C[C@H](N(C)C)[C@H]2O)[C@@H](CC=O)C[C@@H](C)C(=O)/C=C/[C@]2(C)O[C@H]2[C@@H]1C` [rosamicin] (10 µM), the SARS-CoV-2 infection rate was 96%.

As for `O=C(O)CNC(=O)c1c(O)c2ccccc2n(Cc2ccccc2)c1=O` (10 µM), the SARS-CoV-2 infection rate was 102%.

Consider `O=S(=O)(O)c1cc(I)c(O)c2ncccc12` [chiniofon] (10 µM), for which the SARS-CoV-2 infection rate is 102%.

For the compound `C#C[C@]1(O)CC[C@H]2[C@@H]3CCC4=CC(=O)CC[C@@H]4[C@H]3CC[C@@]21C` [Norethindrone (Norethisterone)] (10 µM), the SARS-CoV-2 infection rate is 112%.

As for `CNS(=O)(=O)CCc1ccc2[nH]cc(C3CCN(C)CC3)c2c1` [naratriptan] (10 µM), the SARS-CoV-2 infection rate was 104%.

For `Nc1nccc(Oc2ccc(NC(=O)c3c[nH]cc(-c4ccc(F)cc4)c3=O)cc2F)c1Cl` [metatinib] (10 µM), the SARS-CoV-2 infection rate is 102%.

For `O=C1Cc2c([nH]c3ccc(Br)cc23)-c2ccccc2N1` [kenpaullone] (10 µM), the SARS-CoV-2 infection rate is 69.5%.

With `COCCOC(=O)C1=C(C)NC(C)=C(C(=O)OC(C)C)C1c1cccc([N+](=O)[O-])c1` (stereo not given) [nimodipine] (10 µM), the SARS-CoV-2 infection rate was 92%.

Regarding `COc1cc(OC)cc(N(CCNC(C)C)c2ccc3ncc(-c4cnn(C)c4)nc3c2)c1` [erdafitinib] (0.833333 µM), the SARS-CoV-2 infection rate was 108%.

`COc1ccc(COc2cc3oc(=O)c4cc(C(C)O)ccc4c3cc2OC)cc1` (stereo not given) [palomid-529] (10 µM): the SARS-CoV-2 infection rate was 113%.

As to `COc1cc2c(NC3CCN(C)CC3)nc(N3CCCN(C)CC3)nc2cc1OCCCN(C)C` (10 µM), the SARS-CoV-2 infection rate was 116%.

`CC1(C)CN(C(=O)c2ccc(-c3cccc4nc(NC(=O)C5CC5)nn34)cc2)C1` [solcitinib] (10 µM): the SARS-CoV-2 infection rate is 110%.

As for `Cc1nn(C)c2nc(NNC(=O)Nc3cc(Cl)nc(Cl)c3)cc(C(C)C)c12` (10 µM), the SARS-CoV-2 infection rate was 108%.

With `CCN1CCC[C@H]1CNC(=O)c1c(O)c(Cl)cc(Cl)c1OC` [raclopride] (10 µM), the SARS-CoV-2 infection rate is 104%.

As to `COC(=O)N1CC[C@@H]2[C@H]1CCC[C@@]2(O)C#Cc1cccc(C)c1` [mavoglurant] (10 µM), the SARS-CoV-2 infection rate was 112%.

Consider `C[C@@]1(C(=O)O)NCCc2cc(O)c(O)cc21` [salsolinol-1-carboxylic-acid] (10 µM), for which the SARS-CoV-2 infection rate is 97.5%.

For `Cc1cc(N2CCCCC2)nc2ccccc12` (10 µM), the SARS-CoV-2 infection rate was 93%.

Take `CCCCCCCCCCCCCCCC(=O)OC(CC(=O)[O-])C[N+](C)(C)C` (stereo not given) [palmitoylcarnitine] (0.833333 µM): the SARS-CoV-2 infection rate was 106%.

On to `CCCn1c(=O)[nH]c2nc(-c3ccc(S(=O)(=O)O)cc3)[nH]c2c1=O` (10 µM), for which the SARS-CoV-2 infection rate was 105%.

In the case of `CCOc1ccc(NC(=S)N2CCC(C(O)(c3ccccc3)c3ccccc3)CC2)cc1` (10 µM), the SARS-CoV-2 infection rate is 86.5%.

`CCNC(=O)C#Cc1ccc2c(C(=Nc3ccc(CN(C)C)cc3)c3ccccc3)c(O)[nH]c2c1` (0.833333 µM): the SARS-CoV-2 infection rate was 99%.

As for `CCCCc1nn(-c2ccccc2C(F)(F)F)c(=O)n1Cc1ccc(-c2ccccc2S(=O)(=O)NC(=O)c2sccc2C)cc1` (10 µM), the SARS-CoV-2 infection rate was 104%.

On to `CCCCOC(=O)c1cc2c(cn1)[nH]c1ccccc12` [beta-CCB] (10 µM), for which the SARS-CoV-2 infection rate was 94%.

In the case of `Nc1c(-c2cccc(C(F)(F)F)c2)nsc1C(=O)O` [amflutizole] (10 µM), the SARS-CoV-2 infection rate is 108%.

For `O=C(Nc1ccc(N2CCC(C(=O)N3CCOCC3)CC2)cc1)c1cnc(Oc2ccccc2)nc1` (10 µM), the SARS-CoV-2 infection rate was 114%.

For the compound `CCC(CO)(C(=O)OC1CC2CCC(C1)[N+]2(C)C)c1ccccc1` (stereo not given) [troventol] (10 µM), the SARS-CoV-2 infection rate was 106%.

In the case of `CCCc1nn(C)c2c(=O)[nH]c(-c3cc(S(=O)(=O)N4CCN(C)CC4)ccc3OCC)nc12` [sildenafil] (10 µM), the SARS-CoV-2 infection rate is 109%.

As for `Cn1ccc2cc(NC(=O)Nc3cccnc3)ccc21` (10 µM), the SARS-CoV-2 infection rate is 117%.

Consider `CN1[C@@H]2CC[C@H]1C[C@@H](OC(=O)c1c[nH]c3ccccc13)C2` [tropisetron] (10 µM), for which the SARS-CoV-2 infection rate is 102%.

As for `CC(CN(C)C)C(C)(O)Cc1ccc(Cl)cc1` (stereo not given) [clobutinol] (10 µM), the SARS-CoV-2 infection rate was 109%.
